A selection: hits, their analogues and other compounds. The true share with any hit is near 19%.
HT1080 IDH1KD tx – toxicity to HT-1080 IDH1 knockdown cells (counter line) | HT-1080 IDH1 knockdown viability, ATP luminescence, 48 h | 2% of 360,000 active | AID 686971 | Potency, µM (titrated, usually from 46.1 µM), for inactives: top-dose activity, negative = toxicity, usual class: cytotoxic;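 further: potency means the concentration at half of the fitted maximal effect; 0% = DMSO wells and -100% = cell-free medium wells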
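Knockdown cells (IDH1KD HT-1080) received compounds 2 h after plating at 750 cells/well and were kept 48 h at 37 °C in 5% FBS RPMI. A CellTiter-Glo luminescence read gave % activity for curve fitting.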
IL1B secr inh – inflammasome signaling inhibition, IL-1 beta readout; THP-1 LPS/ATP IL-1B secretion, AlphaLISA, 16 h; active compounds read low; activity change, % at 57.5 µM; 4.7% of 360,000 active; in the data active means activity change below about -50%; inconclusive means mostly about -30% to -49%
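THP-1 cells pretreated 1 hr with compounds (up to 57.5 uM final), then stimulated with LPS (250 ng/mL final) plus ATP (1.25 mM final); secreted IL-1B measured by AlphaLISA after 16 hr, decreased signal indicating inhibition.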
TDP1 cell noCPT – qHTS for Inhibitors of human tyrosyl-DNA phosphodiesterase 1 (TDP1): qHTS in cells in absence of CPT; Potency, µM (titrated, usually from 46.2 µM), inactives show at the highest dose activity change, negative = growth inhibition, hits mostly inhibitors; DT40 Tdp1-/- hTDP1 cells, no CPT, ATP luminescence, 48 h; 15% of 420,000 active; further: potency means the concentration at half of the fitted maximal effect; nearly all actives have a fitted effect of over 55% in size
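Seeded 400 DT40-hTDP1 cells/well (vehicle DMSO, no 20 nM CPT); pinned compounds; ≥48 hr at 37 °C; CellTiter-Glo luminescence as viability measure.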
HT1080NT lethal – kills 2HG-producing HT-1080-NT fibrosarcoma cells; 1.6% of 360,000 active; Potency, µM (doses to about 46.1 µM), inactives show at the highest dose activity, negative = less viability, hits mostly cytotoxic; HT-1080-NT fibrosarcoma viability, CellTiter-Glo ATP luminescence, 48 h;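 further: NT is the 2HG producing partner of a matched IDH1 knockdown line; potency means the concentration at half of the fitted maximal effect; 0% = DMSO-treated cells and -100% = media-only wells without cells; nearly all actives have a fitted effect of over 55% in size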
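750 cells/well, RPMI + 5% FBS; 2 h settle, compound pin-transfer, 48 h at 37 degrees C. CellTiter-Glo 10 min RT, luminescence. Normalized to DMSO and media-only wells.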
TDP1 cell CPT – DT40-hTDP1 cell growth loss with CPT; 12% of 420,000 active; chicken DT40 Tdp1-/-;hTDP1 cells + 20 nM CPT, ATP luminescence, 48 h; Potency, µM (titrated, usually from 46.2 µM), without a hit: at the highest dose activity change, negative = growth inhibition, most hits filed as inhibitors; further: potency means the concentration at half of the fitted maximal effect; nearly all actives have a fitted effect of over 55% in size
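Chicken DT40 Tdp1-/- cells complemented with human TDP1, 400 cells/well, exposed to compounds plus 20 nM camptothecin for at least 48 h at 37 C; viability read as ATP content by CellTiter-Glo luminescence.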
ELG1 DNA repair – ELG1-dependent DNA repair inhibition | AID 504467 | 2.3% of 330,000 active | Potency, µM (highest dose often 46.1 µM), for the others: top-dose activity change, negative = inhibition, actives largely listed as inhibitors | HEK293T ELG1-luciferase reporter, luminescence, 16 h; DNA damage induced by 5-fluorouridine; further: potency means the concentration at half of the fitted maximal effect; nearly all actives have a fitted effect of over 55% in size
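Luminescence from the luciferase reporter, measured 30 min after ONE-Glo reagent at room temperature, was the read-out. Beforehand, 2,000 cells per well were exposed for 16 hr at 37 °C to 5-fluorouridine together with compound or vehicle.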
* hit, by the source's call; ? = inconclusive; nt = no result shown; [ ] = dose if it differs, or a comment. Unless noted, the call rests on the fitted dose curve; in most records, active means well fitted curve in the direction sought with a large enough effect; inconclusive means small, poorly fitted or top-dose-only effect, or another doubt; inactive means no such curve, though single readings can be large; an effect the other way counts as inactive or inconclusive. Unless noted, on the % scale 0 is the no-effect control and ±100 the full control effect.

SMILES	HT1080 IDH1KD tx	IL1B secr inh	TDP1 cell noCPT	HT1080NT lethal	TDP1 cell CPT	ELG1 DNA repair
Cc1ccc(-n2nc(CO)c(C(=O)NCCc3ccccc3)n2)cc1C	nt	nt	?	nt	-14%	nt
CSc1nc2ccccc2cc1/C=C(\C#N)c1cccc(C)c1	5.2µM*	-1	?	?	?	-2%
COC(=O)[C@@]1(Cc2ccc(OC)cc2)[C@H]2c3cc(C(=O)N4CCCC4)n(Cc4cc(C)n(C)n4)c3C[C@H]2CN1C(=O)c1ccccc1	-11%	-29	?	3%	?	nt
COc1ccc(N2CCN(CCNC(=O)c3ccc4c(c3)[nH]c(=S)n3c5ccccc5nc43)CC2)cc1	-29%	-2	2.1µM*	?	4.6µM*	?
COC(=O)c1cc2oc3ccccc3c2n1CC(=O)Nc1ccc(C)cc1Cl	nt	nt	-16%	nt	-19%	nt
O=C(OCCOc1ccc(F)cc1)c1ccc(S(=O)(=O)N2CCCC2)cc1	2%	-1	2.3µM*	-6%	-9%	-2%
CC(=O)N/C(=N/c1nc(C)cc(C)n1)Nc1ccc(NC(C)=O)cc1	-4%	1	-13%	-1%	-22%	0%
CN1/C(=C\C=Nc2ccc3ccccc3c2)C(C)(C)c2ccccc21	nt	nt	nt	nt	nt	13%
N#Cc1ccc(NC(=O)COC(=O)CCc2nc3ccccc3c(=O)[nH]2)cc1	13%	0	-13%	12%	-1%	5%
O=C(O)COc1ccccc1/C=N/NC(=O)COc1ccc(-c2ccccc2)cc1	-4%	-15	29µM*	5%	3%	4%
CC(C(=O)Nc1ccccc1-c1ccccc1)N1CCN(C(=O)c2ccccc2)CC1 (stereo unspecified)	1%	38	26µM*	0%	?	-14%
COc1ccc(NC(=O)C2CCN(S(=O)(=O)c3ccc4[nH]c(=O)ccc4c3)CC2)cc1Cl	nt	nt	3%	nt	-7%	nt
Cc1ccc(NC(=O)COc2cccc(C)c2C)cc1S(=O)(=O)N1CCCCCC1	?	-30	18µM*	-3%	?	-9%
CCOC(=O)N1CCN(C(=O)C2CCC(=O)N(Cc3ccccc3OC)C2)CC1 (stereo unspecified)	10%	16	3%	5%	2%	nt
COc1ccc(N2CCN(CCN3C(=O)c4ccccc4C3=O)CC2)cc1	12%	5	8%	7%	2%	-2%
COc1ccc2cc(C(=O)NCc3ccc4c(c3)CCN4C(=O)c3ccccc3)[nH]c2c1	nt	nt	-16%	nt	-7%	nt
Cc1ccc(CNC(=O)CS(=O)Cc2nc(-c3cccs3)oc2C)cc1 (stereo unspecified)	-9%	-10	?	-13%	23µM*	1%
COCCn1c(=O)c(-c2ccc(Cl)cc2)nc2cnc(Oc3ccccc3)nc21	nt	nt	-27%	nt	1%	nt
COc1cc2c(cc1OC)CN(C(=O)c1cc3ccccc3oc1=O)CC2	16µM*	12	12µM*	?	10µM*	-24%
Cc1cc(C)c2c(=O)c3c(oc2c1)C(=O)N(CCCOC(C)C)C3c1ccccc1F (stereo unspecified)	nt	nt	?	nt	5%	nt
COc1ccc(OC)c(C2CC(=O)c3c([nH]c(C(=O)OCC4CCCO4)c3C)C2)c1 (stereo unspecified)	-15%	-21	5.2µM*	-11%	5.8µM*	10µM*
CC(C)CC(=O)N1CCN(C(=O)c2ccc(-c3ccccc3)cc2)CC1	-9%	10	23µM*	-1%	?	?
CCC1=C(c2ccc(C)cc2)S(=O)(=O)N=C1N1CCC(C(=O)NCCCN2CCCCC2C)CC1 (stereo unspecified)	1%	-12	-4%	4%	-5%	12%
CC(C)c1ccc(NC(=O)Cc2ccc(NC(=O)N3CCCCc4ccccc43)cc2)cc1	nt	nt	21µM*	nt	18µM*	nt
CCC1(c2ccc(Cl)cc2)NC(=O)N(CC(=O)NC2CCCC(C)C2C)C1=O (stereo unspecified)	-28%	-53*	26µM*	-27%	23µM*	6%
SMILES	HT1080 IDH1KD tx	IL1B secr inh	TDP1 cell noCPT	HT1080NT lethal	TDP1 cell CPT	ELG1 DNA repair
CCN(CC)c1ccc(/C=N/NC(=O)CNC(=O)C2COc3ccccc3O2)c(O)c1 (stereo unspecified)	?	87	3.3µM*	?	5.8µM*	?
COc1cc(CNCCc2c[nH]c3ccccc23)ccc1OCc1ccc(F)cc1	?	-103*	18µM*	-23%	15µM*	-11%
O=C(NCc1ccc(Cl)c(Cl)c1)c1cc(C2CCCCN2C(=O)C2CCCCC2)on1 (stereo unspecified)	-23%	-27	18µM*	-14%	16µM*	nt
COc1cc(SC)ccc1C(=O)Nc1ccon1	5%	-13	-6%	5%	-12%	?
Cc1cccc2nc(-c3cccnc3)c(NCCC(C)C)n12	?	-82*	16µM*	?	9.2µM*	5%
Cc1ccc2c(c1)cc1c(=O)n(CC(=O)N3CCCCC3)nc(C)n12	nt	nt	?	nt	1%	nt
CC[C@]12c3[nH]c4ccc(Cl)cc4c3CCN1C(=O)[C@@H](CC(=O)NCCCn1ccnc1)C[C@@H]2C(=O)N1CCN(C(=O)c2ccco2)CC1	5%	12	11%	0%	9%	4%
Nc1nc(Cl)nc2c1ncn2C1CCC(CO)O1 (stereo unspecified)	4%	39	1.5µM*	5%	1µM*	nt
COCC1CCN(C(=O)C2CCC(=O)N(C3CCCCCC3)C2)CC1 (stereo unspecified)	-1%	0	1%	3%	-20%	0%
COc1cc(-c2cc(OC)c3c(C)oc(C)c3c(=O)c2)ccc1OC(=O)c1ccccc1F	nt	nt	21µM*	nt	8.2µM*	nt
Cn1c(NCc2ccco2)nc2c1c(=O)n(Cc1ccc(Cl)cc1Cl)c(=O)n2C	?	16	?	-3%	?	?
O=C1NC2c3c(Cl)sc(Cl)c3C(=O)C2O1 (stereo unspecified)	?	-103*	21µM*	?	21µM*	nt
COc1ccc(Nc2nc(NC(C)(C)C)nc(N3CCOCC3)n2)c(OC)c1	-29%	-16	?	-17%	21µM*	?
Cc1cc(C(=O)N/N=C/c2ccc(N(C)C)o2)cs1	-21%	11	16µM*	-13%	23µM*	-2%
CCOC(=O)N1CCN(C(=O)c2ccc3c(=O)n(Cc4ccccc4)c(=S)[nH]c3c2)CC1	-4%	30	0%	0%	-16%	-13%

Screening data: PubChem, National Center for Advancing Translational Sciences (NCATS)
